# Reference: publication PMC11062922 (Nature Chemical Biology, 2023)
# Like-named read-outs stand apart in the source and are kept apart here.
# Tests used:
# Design in all cases: species or system human, MV4-11 + K-562 + COLO205 + SK-N-BE2 + OVCAR-8
# CDK2 = conditions: read-out: apparent Kd, n = 1
# CDKL5 = conditions: read-out: apparent Kd, n = 1
# FLT3 = conditions: read-out: apparent Kd; compound concentrations:100 nM and 1000 nM (sheet 'Samples'); n = 1
# CDC42 = conditions: read-out: apparent Kd; compound concentrations: 100 nM and 1000 nM (sheet 'Samples'), CATDS: 8.3198711436125394E-2; n = 1
# CSNK1A1 = conditions: read-out: apparent Kd; compound concentrations: 100 nM and 1000 nM (sheet 'Samples'), CATDS: 8.7123517988238197E-2; n = 1
# CSNK1D = conditions: read-out: apparent Kd; compound concentrations: 100 nM and 1000 nM (sheet 'Samples'), CATDS: 0.37273157205877999; n = 1
# CSNK1E = conditions: read-out: apparent Kd; compound concentrations: 100 nM and 1000 nM (sheet 'Samples'), CATDS: 0.16724223379061501; n = 1
# MAPK10 = conditions: read-out: apparent Kd; compound concentrations: 100 nM and 1000 nM (sheet 'Samples'), CATDS: 0.11305020597261101; n = 1
# MAPK14 = conditions: read-out: apparent Kd; compound concentrations: 100 nM and 1000 nM (sheet 'Samples'), CATDS: 9.3591045937798004E-2; n = 1
# MAPK9 = conditions: read-out: apparent Kd; compound concentrations: 100 nM and 1000 nM (sheet 'Samples'), CATDS: 8.8395799729483998E-2; n = 1
# MAPKAPK2 = conditions: read-out: apparent Kd; compound concentrations: 100 nM and 1000 nM (sheet 'Samples'), CATDS: 0.13823017842708299; n = 1
# RIPK2 = conditions: read-out: apparent Kd; compound concentrations: 100 nM and 1000 nM (sheet 'Samples'), CATDS: 9.29117270749487E-2; n = 1
# CDK6 = conditions: read-out: apparent Kd, n = 1
# CSNK2A2 = conditions: read-out: apparent Kd; compound concentrations: 100 nM and 1000 nM (sheet 'Samples'), CATDS: 0.29769898154006003; n = 1
# DJA1 = tested on: T1, DJA1; conditions: read-out: apparent Kd; compound concentrations:100 nM and 1000 nM (sheet 'Samples'); n = 1
# T1 construct: gene DNAJA1
# GARS = conditions: read-out: apparent Kd; compound concentrations:100 nM and 1000 nM (sheet 'Samples'); n = 1
# GSK3A = conditions: read-out: apparent Kd, n = 1
# GSK3B = conditions: read-out: apparent Kd, n = 1
# MAP2K1 = conditions: read-out: apparent Kd; compound concentrations:100 nM and 1000 nM (sheet 'Samples'); n = 1
# NNT = conditions: read-out: apparent Kd; compound concentrations:100 nM and 1000 nM (sheet 'Samples'); n = 1
# NQO1 = conditions: read-out: apparent Kd; compound concentrations:100 nM and 1000 nM (sheet 'Samples'); n = 1
# PIK3CA = conditions: read-out: apparent Kd; compound concentrations:100 nM and 1000 nM (sheet 'Samples'); n = 1
# PIK3CD = conditions: read-out: apparent Kd; compound concentrations:100 nM and 1000 nM (sheet 'Samples'); n = 1
# PRKCZ = conditions: read-out: apparent Kd; compound concentrations:100 nM and 1000 nM (sheet 'Samples'); n = 1
# PRKD2 = conditions: read-out: apparent Kd; compound concentrations:100 nM and 1000 nM (sheet 'Samples'); n = 1
# PSMC3 = conditions: read-out: apparent Kd; compound concentrations:100 nM and 1000 nM (sheet 'Samples'); n = 1
# SMC4 = conditions: read-out: apparent Kd; compound concentrations:100 nM and 1000 nM (sheet 'Samples'); n = 1
# CLK1 = conditions: read-out: apparent Kd; compound concentrations: 100 nM and 1000 nM (sheet 'Samples'), CATDS: 9.43888536674687E-2; n = 1
# CLK2 = conditions: read-out: apparent Kd; compound concentrations: 100 nM and 1000 nM (sheet 'Samples'), CATDS: 0.135718758721844; n = 1
# ICK = conditions: read-out: apparent Kd; compound concentrations: 100 nM and 1000 nM (sheet 'Samples'), CATDS: 0.107034687138564; n = 1
# PRKCA = conditions: read-out: apparent Kd; compound concentrations: 100 nM and 1000 nM (sheet 'Samples'), CATDS: 8.3091420111897102E-2; n = 1
# PRKCB = conditions: read-out: apparent Kd; compound concentrations: 100 nM and 1000 nM (sheet 'Samples'), CATDS: 7.1835327532873305E-2; n = 1
# PRKCD = conditions: read-out: apparent Kd; compound concentrations: 100 nM and 1000 nM (sheet 'Samples'), CATDS: 8.6510432478471705E-2; n = 1
# PRKCQ = conditions: read-out: apparent Kd; compound concentrations: 100 nM and 1000 nM (sheet 'Samples'), CATDS: 8.9522770196270404E-2; n = 1
# [1] = compound concentrations:100 nM and 1000 nM (sheet 'Samples')
structure (smiles),measurement,setting,value
O=C(Nc1n[nH]c2cc(-c3ccoc3)ccc12)C1CC1 [SB-738481],potency estimated from few doses,CDK2; [1],1470 nM
same,potency estimated from few doses,CDKL5; [1],1100 nM
same,potency estimated from few doses,FLT3,884 nM
Fc1ccc(-c2nc3n(c2-c2ccncc2)CCS3)cc1 [GI98581X],potency estimated from few doses,CDC42,1530 nM
same,potency estimated from few doses,CSNK1A1,1320 nM
same,potency estimated from few doses,CSNK1D,87.9 nM
same,potency estimated from few doses,CSNK1E,304 nM
same,potency estimated from few doses,MAPK10,666 nM
same,potency estimated from few doses,MAPK14,1070 nM
same,potency estimated from few doses,MAPK9,1260 nM
same,potency estimated from few doses,MAPKAPK2,435 nM
same,potency estimated from few doses,RIPK2,1090 nM
Cl.NS(=O)(=O)c1ccc(N/N=C2\C(=O)Nc3cccc(CCc4ccncc4)c32)cc1 [GW352430A],potency estimated from few doses,"CDK2; compound concentrations: 100 nM and 1000 nM (sheet 'Samples'), CATDS: 0.44900253923849898",936 nM
same,potency estimated from few doses,"CDK6; compound concentrations: 100 nM and 1000 nM (sheet 'Samples'), CATDS: 0.29293356798223702",2160 nM
same,potency estimated from few doses,CSNK2A2,2070 nM
COc1cccc(C2=C(Nc3cccc(C(=O)O)c3)C(=O)NC2=O)c1 [SB-390770],potency estimated from few doses,CDK6; [1],2180 nM
same,potency estimated from few doses,DJA1,842 nM
same,potency estimated from few doses,GARS,1360 nM
same,potency estimated from few doses,GSK3A; [1],830 nM
same,potency estimated from few doses,GSK3B; [1],859 nM
same,potency estimated from few doses,MAP2K1,2350 nM
same,potency estimated from few doses,NNT,1120 nM
same,potency estimated from few doses,NQO1,2210 nM
same,potency estimated from few doses,PIK3CA,226 nM
same,potency estimated from few doses,PIK3CD,130 nM
same,potency estimated from few doses,PRKCZ,1580 nM
same,potency estimated from few doses,PRKD2,1720 nM
same,potency estimated from few doses,PSMC3,907 nM
same,potency estimated from few doses,SMC4,986 nM
Cn1cc(C2=C(c3cn(C)c4cc(N)ccc34)C(=O)NC2=O)c2ccccc21 [RO0317511-000],potency estimated from few doses,"CDKL5; compound concentrations: 100 nM and 1000 nM (sheet 'Samples'), CATDS: 7.1774388141359599E-2",1810 nM
same,potency estimated from few doses,CLK1,816 nM
same,potency estimated from few doses,CLK2,386 nM
same,potency estimated from few doses,"GSK3A; compound concentrations: 100 nM and 1000 nM (sheet 'Samples'), CATDS: 0.18937077321649401",223 nM
same,potency estimated from few doses,"GSK3B; compound concentrations: 100 nM and 1000 nM (sheet 'Samples'), CATDS: 0.20850333664225901",193 nM
same,potency estimated from few doses,ICK,614 nM
same,potency estimated from few doses,PRKCA,1140 nM
same,potency estimated from few doses,PRKCB,1800 nM
same,potency estimated from few doses,PRKCD,1020 nM
same,potency estimated from few doses,PRKCQ,930 nM
